Activity calls are given as the source filed them.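 Rule for the calls: active = viability increase at or above a cutoff of the median across tested compounds plus 3 SD (cut at about 8.5% in these data, passing the limit was not always enough); inconclusive = some gains above the cutoff, reason not given; inactive = the rest.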
Test: viability gain of MRP-1-high H69AR cells under doxorubicin, pilot screen, MRP-1 activator project, CellTiter-Glo, duplicate (AID 807);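 note: compound pretreatment 18-22 h then 72 h combined with doxorubicin; 0% = doxorubicin alone and 100% = vehicle without doxorubicin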
Settings: H69AR viability with doxorubicin, CellTiter-Glo luminescence; at 10 µM; stronger effect = higher value

Structure (SMILES) | viability increase
COC(=O)c1ccsc1NC(=O)C1=COCCO1 | -0.42% (inactive)
CC(=O)Oc1c(Cl)c(N2CCOCC2)c(OC(C)=O)c2ccccc12 | -6.81% (inactive)
Cc1ccc2nc(N3CCOCC3)c3nncn3c2c1 | -2.43% (inactive)
CC(C)n1c(C(O)c2ccccc2)nc2ccccc21 (stereo not given) | 0.37% (inactive)
C=CCNC(=O)c1cnc2n(c1=O)CCS2 | 2.16% (inactive)
COc1ccc(-c2nnc3ccc(SCC(=O)N4CCCC4)nn23)cc1 | -4.23% (inactive)
Cn1c(Cn2c(=O)sc3ccccc32)nnc1SCC(=O)NCCc1ccccc1 | -0.09% (inactive)
CC(C)OCCCNC(=O)c1cc2c(=O)n(C)c3ccccc3c2n1C | -2.09% (inactive)
Cc1cc(-n2nc(C)cc2C)nc(NS(=O)(=O)c2ccccc2)n1 | -2.09% (inactive)
COC(=O)c1ccc(C2C(C(=O)Nc3ccc(C)cc3C)=C(C)Nc3ncnn32)cc1 (stereo not given) | -2.32% (inactive)
O=C(CC1NCCNC1=O)OCCCc1ccccc1 (stereo not given) | 0.07% (inactive)
CCOC(=O)Nc1ccc2c(c1)N(C(=O)N(CC)CC)c1ccccc1CC2 | -3.07% (inactive)
O=C(CSc1nnc2sc3ccccc3n12)NCc1ccc2c(c1)OCO2 | -1.52% (inactive)
Cc1nc2sc(C(c3ccc(C(C)C)cc3)N3CCN(CCO)CC3)c(O)n2n1 (stereo not given) | -0.75% (inactive)
CCOC(=O)c1ccc(NC(=O)CCC(=O)OC)cc1 | -1.2% (inactive)
CC(=NCCc1ccccc1)C1=C(O)CSC1=O | -1.75% (inactive)
COC(=O)CN1C(=O)C(O)(CC(=O)c2ccc(Br)cc2)c2ccccc21 (stereo not given) | -2.96% (inactive)
Cn1c(=O)c2c(SCC(=O)NCc3ccco3)nc(CC(C)(C)C)nc2n(C)c1=O | -4.81% (inactive)
CCn1c(C2CC(=O)N(c3cc(C)cc(C)c3)C2)nc2ccccc21 (stereo not given) | -4.36% (inactive)
CCN(CC)CCCN1C(=O)C(O)=C(C(=O)c2ccc(C)o2)C1c1cccs1 (stereo not given) | -4.04% (inactive)

Structure (SMILES) | viability increase
CCN(CC)S(=O)(=O)c1ccc(S(=O)(=O)N2CCN(CCC#N)CC2)cc1 | -1.58% (inactive)
CN(Cc1ccccc1)S(=O)(=O)c1ccc2[nH]c(=O)oc2c1 | -0.12% (inactive)
Cc1c(C(=O)NCc2ccc3c(c2)OCO3)sc2nc(-c3ccccc3)cn12 | -0.35% (inactive)
CC(=O)c1ccc(C(=O)Nc2ccc(N3CCOCC3)cc2)cc1 | 3.45% (inactive)
C=CCn1c(CSc2nc3ccccc3s2)nnc1SCC(=O)OCC | -0.04% (inactive)
Cn1c(=O)[nH]c(=O)c2c1nc(NC1CCCCC1)n2CCO | -2.15% (inactive)
Cc1cc(NC(=O)NC2(C(F)(F)F)Oc3ccc(Cl)cc3O2)no1 (stereo not given) | -5.78% (inactive)
O=C(CCc1nc2ccccc2[nH]1)N1CCN(C(=O)c2ccco2)CC1 | -0.98% (inactive)
COc1ccccc1-c1coc2cc(O)cc(O)c2c1=O | 0.63% (inactive)
Cn1c(=O)c2c(SCC(=O)N3CCN(c4ccccc4)CC3)nc(C3CC3)nc2n(C)c1=O | -2.93% (inactive)
CCC(C)NC(=O)c1cnc2n(c1=O)CCS2 (stereo not given) | 1.88% (inactive)
Cc1cccc(CSc2nnc(Cn3c(=O)sc4ccccc43)n2C)c1 | -1.45% (inactive)
COC(=O)NCC(c1cccnc1)N1CCN(c2ccccc2F)CC1 (stereo not given) | -0.18% (inactive)
COCCn1c(=O)[nH]c2cc(C(=O)NC3CCCCCC3)ccc2c1=O | -3.33% (inactive)
O=C(c1ccc2nc(N3CCOCC3)sc2c1)N1CCN(C(=O)c2ccco2)CC1 | -1.45% (inactive)
COc1ccc(CCNC(=O)c2cc3ccccn3n2)c(OC)c1OC | -0.02% (inactive)
Cc1nc2ccc(S(=O)(=O)NC(C(=O)NCc3ccco3)C(C)C)cc2s1 (stereo not given) | -2.43% (inactive)
CCOC(=O)c1c(C)oc2cc(Br)c(OC(C)C(=O)OCC)cc12 (stereo not given) | -0.93% (inactive)
Cc1cc(SCC(=O)c2ccccc2)n2nc(C)nc2n1 | -6.79% (inactive)
COc1ccccc1NC(=O)CSc1nc2ncccc2[nH]1 | -1.01% (inactive)

From PubChem BioAssay
